Common to all, as to conditions: concentration: 10 µM; 24 h
In test [1] the test system is HCC1569. The test can be described thus: cell number relative to DMSO (% of DMSO); higher = more cells (less growth inhibition / toxicity). The method, boiled down:
(§1)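 For HCC1569 and TDF cells, compounds at 10 µM were applied for 24 h at 37 °C in triplicate in 384-well plates. Cells were fixed in 3.7% formaldehyde, stained for H1.0 and with DAPI, and imaged at ×10 over six fields per well. The endpoint, H1.0 nuclear intensity or cell number, is shown as percent of the plate control using the median of replicates. Positional effects were smoothed for HCC1569 only.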

The test system of test [2] is TDF. The description is as above. The method, boiled down: as §1
The subject of test [3] is TDF. The test can be described thus: H1.0 immunofluorescence intensity relative to DMSO (% of DMSO); higher = stronger H1.0 induction, active = 120 or more. The method, boiled down:
as §1

Test [4] concerns HCC1569. The test can be described thus: H1.0 immunofluorescence intensity relative to DMSO (% of DMSO); higher = stronger H1.0 induction, active = 140 or more. The method, boiled down:
as §1

The text below walks through data of the supplement of paper PMC7156485.
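For H1.0 immunofluorescence intensity relative to DMSO in this document: TDF is a line of transformed human dermal fibroblasts of mesenchymal origin.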
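For cell number relative to DMSO in this document: TDF denotes transformed human dermal fibroblasts of mesenchymal origin.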

Regarding `CCCCN1CCCCC1C(=O)Nc1c(C)cccc1C` (stereo unspecified) [Bupivacaine], the cell number turned out to be 97.9 with HCC1569 [1] and 108 in the test with TDF [2]. The H1.0 immunofluorescence intensity with TDF [3] was 101 (inactive); in the test on HCC1569 [4], 120 (inactive).
For `Cc1ncc(Cl)cc1NCc1ccc(C(=O)N[C@@H](CC2CCCC2)C(=O)NC2CC2)s1` the same measures were 96.6, 96.1, 99.9 (inactive) and 101 (inactive).
Taken in the same sequence, the figures for `CCC(=C(c1ccccc1)c1ccc(OCCN(C)C)cc1)c1ccccc1` [Tamoxifen] were 103, 99.1, 97.7 (inactive) and 114 (inactive).
With `N=C([NH3+])N1CCc2ccccc2C1.N=C([NH3+])N1CCc2ccccc2C1.O=S(=O)([O-])[O-]` [Debrisoquin sulfate], the cell number with HCC1569 [1] was found to be 104; with TDF [2], 107. In addition, the H1.0 immunofluorescence intensity in the test on TDF [3] and in the test with HCC1569 [4] was 101 (inactive) in each case.
With `CCCCCC(=O)c1c(O)c(Cl)c(OC)c(Cl)c1O` [1-(3,5-dichloro-2,6-dihydroxy-4-methoxyphenyl)-1-hexanone], the cell number in the test on HCC1569 [1] was determined as 93.6; in the test with TDF [2] it was 90. Besides, the H1.0 immunofluorescence intensity in the test with TDF [3] was 101 (inactive); in the test with HCC1569 [4], 120 (inactive).
For `CCCCCCCCCCCCCCCC(=O)NC(COP(=O)(O)O)C(=O)O` (stereo unspecified) the same measures were 102, 109, 92 (inactive) and 98.9 (inactive).
Taken in the same sequence, the figures for `CC(C)(C)NCC(O)c1ccc(O)c(CO)c1` (stereo unspecified) [Salbutamol] were 99.7, 99.3, 95.9 (inactive) and 101 (inactive).
For the compound `O=C([O-])CCCc1ccccc1.[Na+]` [Sodium Phenylbutyrate], the values for the cell number in the test on HCC1569 [1] and in the test on TDF [2] were 103 and 106, respectively. For the same compound, the H1.0 immunofluorescence intensity with TDF [3] was 96.4 (inactive); with HCC1569 [4] it was 97.7 (inactive).
In the case of `N#Cc1cnc2cnc(NCc3cccnc3)cc2c1Nc1ccc(F)c(Cl)c1` [Tpl2 Kinase Inhibitor], the cell number worked out at 69.9 in the test on HCC1569 [1] and 74.3 in the test on TDF [2]. Besides, the H1.0 immunofluorescence intensity is 92.6 (inactive) with TDF [3] and 185 (active) with HCC1569 [4].
